A short description of assay [1]: Primary qHTS for Huh7 cytotoxicity: counterscreen for inhibitors of MERS-S pseudotyped particle cell entry (AID 1479147). A general note: qHTS replaces the single test concentration by a dilution series.
Assay [2] is described as follows: Primary qHTS for inhibitors of MERS-S pseudo-typed particle cell entry (AID 1479149). Further: nearly all actives have a fitted effect of over 60% in size. Further: potency means the concentration at half of the fitted maximal effect.
The nature of assay [3]: Primary qHTS for Vero E6 cytotoxicity: counterscreen for inhibitors of SARS-S pseudo-typed particle cell entry (AID 1479150).

Results filed as inconclusive are left out. Values without a mark were called inactive. Active and inactive are the calls of the source. The call rests on the fitted dose curve.
On the % scale 0 is the no-effect control and ±100 the full control effect.

On to `N#CSCC(=O)O`, for which the Potency entry in assay [1], in assay [2] and in assay [3] was “inactive” each time.

Turning to `Clc1cccc(Cl)c1NC1=NCCN1`, the Potency entry in assay [1], in assay [2] and in assay [3] was “inactive” in each case.

For `C[N+]1(C)[C@@H]2CC(OC(=O)[C@H](CO)c3ccccc3)C[C@H]1[C@@H]1O[C@@H]12` (some centres undefined), the Potency result in assay [1], in assay [2] and in assay [3] was “inactive” throughout.

Turning to `CC(C)(C)NC[C@H](O)COc1cccc2c1CCCC2=O`, the Potency result in assay [1], in assay [2] and in assay [3] was “inactive” throughout.

In the case of `Cc1ccc(-c2ncc(Cl)cc2-c2ccc(S(C)(=O)=O)cc2)cn1`, the Potency entry in assay [1], in assay [2] and in assay [3] was “inactive” throughout.

On to `CC12CCC(CC1)C(C)(C)O2`, for which the Potency entry in assay [1], in assay [2] and in assay [3] was “inactive” throughout.

Regarding `NC(N)=NS(=O)(=O)c1ccc(N)cc1`, the Potency entry in assay [1] and in assay [3] was “inactive” each time.

As for `CCN(CC)CC#CCOC(=O)C(O)(c1ccccc1)C1CCCCC1` (centres undefined), the Potency result in assay [1] and in assay [3] was “inactive” throughout.

For the compound `CC(=O)N1CCN(c2ccc(OC[C@H]3CO[C@](Cn4ccnc4)(c4ccc(Cl)cc4Cl)O3)cc2)CC1`, the Potency in assay [2] was 7.94 µM (active).

With `CC(=O)S[C@@H]1CC2=CC(=O)CC[C@]2(C)[C@H]2CC[C@@]3(C)[C@@H](CC[C@@]34CCC(=O)O4)[C@H]12`, the Potency result in assay [2] and in assay [3] was “inactive” in each case.

On to `CNCCCC12CCC(c3ccccc31)c1ccccc12`, for which the Potency result in assay [1] and in assay [3] was “inactive” in each case.

Regarding `CC(=O)[C@H]1CC[C@H]2[C@@H]3C=CC4=CC(=O)CC[C@@]4(C)[C@@H]3CC[C@]12C`, the Potency result in assay [1] and in assay [3] was “inactive” each time.

Regarding `O=C(CCBr)N1CCN(C(=O)CCBr)CC1`, the Potency entry in assay [1], in assay [2] and in assay [3] was “inactive” in each case.

`O=C(O[C@H]1CN2CCC1CC2)N1CCc2ccccc2[C@@H]1c1ccccc1`: the Potency result in assay [1] and in assay [3] was “inactive” in each case.

Regarding `Nc1ncn([C@H]2C[C@H](O)[C@@H](CO)O2)c(=O)n1`, the Potency result in assay [1] and in assay [3] was “inactive” in each case.

On to `CCOc1ccc2nc3cc(N)ccc3c(N)c2c1`, for which the Potency entry in assay [1] and in assay [3] was “inactive” each time.

Turning to `COc1cc(C)c(Cc2cnc(N)nc2N)cc1OC`, the Potency entry in assay [1] and in assay [3] was “inactive” each time.

Take `Cc1cc(C(C#N)c2ccc(Cl)cc2)c(Cl)cc1NC(=O)c1cc(I)cc(I)c1O` (centres undefined): in assay [2], the Potency is 20 µM (active).

On to `CN(c1nccc(=O)[nH]1)C1CCN(c2nc3ccccc3n2Cc2ccc(F)cc2)CC1`, for which the Potency result in assay [1] and in assay [3] was “inactive” each time.

`Cc1ccc(Nc2nccc(N(C)c3ccc4c(C)n(C)nc4c3)n2)cc1S(N)(=O)=O`: the Potency result in assay [1] and in assay [3] was “inactive” throughout.

`COc1cc(C)nc(-n2nc(C)cc2OC)n1`: the Potency entry in assay [1] and in assay [3] was “inactive” each time.

Consider `CC(C)(C)CC(C)(C)c1ccc(OCCOCC[N+](C)(C)Cc2ccccc2)cc1`, for which the Potency result in assay [1] and in assay [3] was “inactive” throughout.

On to `CCN(CC)C(C)CN1c2ccccc2Sc2ccccc21` (centres undefined), for which the Potency result in assay [1] and in assay [3] was “inactive” throughout.

For `O=C(OCc1ccccc1)c1ccccc1`, the Potency entry in assay [1] and in assay [3] was “inactive” in each case.

Take `NCCCNCCSP(=O)(O)O`: the outcome in assay [1] and in assay [2] was “inactive [at 11.4 µM]” in each case. In assay [3], the activity change, negative = cytotoxicity is 2.55% [at 11.4 µM].

As to `CC(=O)OCC(=O)[C@H]1CC[C@H]2[C@@H]3CCC4=CC(=O)CC[C@]4(C)[C@H]3CC[C@]12C`, the Potency entry in assay [1] and in assay [3] was “inactive” each time.

Consider `O=c1[nH]c(=O)n([C@H]2C[C@H](O)[C@@H](CO)O2)cc1F`, for which the Potency entry in assay [2] and in assay [3] was “inactive” each time.

Regarding `CNCCC=C1c2ccccc2CCc2ccccc21`, in assay [3], the Potency entry is “inactive”.

For the compound `OCCN1CCN(CC/C=C2/c3ccccc3Sc3ccc(C(F)(F)F)cc32)CC1`, in assay [3], the Potency result is “inactive”.

Turning to `CN1CCN(C(c2ccccc2)c2ccc(Cl)cc2)CC1` (centres undefined), the Potency entry in assay [1] and in assay [3] was “inactive” each time.

Regarding `COc1ccc(-c2ccc3cc(C(=O)O)ccc3c2)cc1C12CC3CC(CC(C3)C1)C2`, the Potency result in assay [1] and in assay [3] was “inactive” in each case.

In the case of `O=c1[nH]c(=O)n([C@H]2C[C@H](O)[C@@H](CO)O2)cc1Br`, the Potency entry in assay [1] and in assay [3] was “inactive” throughout.

Regarding `CN1CCN(CCC=C2c3ccccc3Sc3ccc(S(=O)(=O)N(C)C)cc32)CC1`, in assay [2], the Potency result was “inactive”.

Regarding `CN(C)CCOc1ccc(/C(=C(/CCCl)c2ccccc2)c2ccccc2)cc1`, the Potency entry in assay [1] and in assay [3] was “inactive” each time.

For the compound `C[n+]1c2cc(N)ccc2cc2ccc(N)cc21` (tested in a mixture with another compound), the Potency in assay [2] is 7.94 µM (active).

For the compound `C#CCC(Cc1cnc2nc(N)nc(N)c2n1)c1ccc(C(=O)N[C@@H](CCC(=O)O)C(=O)O)cc1` (some centres undefined), the Potency entry in assay [2] was “inactive”.

For the compound `Oc1ccc(Cl)c2cccnc12`, the Potency entry in assay [2] and in assay [3] was “inactive” throughout.

In the case of `CNC[C@H](O)c1cccc(O)c1`, the Potency result in assay [1], in assay [2] and in assay [3] was “inactive” throughout.

With `CC(=O)O[C@]1(C(C)=O)CC[C@H]2[C@@H]3C[C@H](C)C4=CC(=O)CC[C@]4(C)[C@H]3CC[C@@]21C`, the Potency result in assay [1] and in assay [3] was “inactive” throughout.

Regarding `N#Cc1ccc2c(c1)N(CCCN1CCC(O)CC1)c1ccccc1S2`, the Potency entry in assay [1] and in assay [3] was “inactive” each time.

Regarding `C=CCN1C[C@H](C(=O)N(CCCN(C)C)C(=O)NCC)C[C@@H]2c3cccc4[nH]cc(c34)C[C@H]21`, the Potency result in assay [1] and in assay [3] was “inactive” each time.

For the origin of these results see PubChem BioAssay (NCATS).
